SARS PLpro yeast: inhibitors of SARS-CoV papain-like protease in yeast | S. cerevisiae expressing SARS-CoV PLpro, growth rescue | Potency, µM (doses to about 32.9 µM), for inactives: at the highest dose activity, positive = growth rescue, usual class: activators | 0.19% of 330,000 active; calls by dose curve; also: 0% is about no effect; nearly all actives have a fitted effect of over 55% in size
Pf growth 96h: P. falciparum growth inhibition at 96 hours | P. falciparum luciferase reporter growth, 96 h | Potency, µM (series often up to 28.7 µM), for inactives: top-dose activity change, negative = inhibition, hits mostly inhibitors | 6.9% of 320,000 active | AID 504834; also: % is scaled to controls: 0 for no effect and ±100 for the full control effect
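P. falciparum expressing integrated firefly luciferase, in erythrocytes at 2% hematocrit, 0.05% parasitemia, incubated with compounds 96 h at 37 C, 5% CO2. Growth inhibition read as loss of luminescence; two-generation exposure targets delayed-death apicoplast inhibitors.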
Pf growth 48h: P. falciparum growth inhibition at 48 hours (one generation); Potency, µM (top dose mostly 28.7 µM), without a hit: top-dose activity change, negative = inhibition, usual class: inhibitors; 5.9% of 310,000 active; AID 504832; P. falciparum luciferase growth in erythrocytes, 48 h; also: % is scaled to controls: 0 for no effect and ±100 for the full control effect
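Read-out is firefly luciferase luminescence from an integrated reporter in P. falciparum, so falling signal marks reduced parasite growth. Infected erythrocytes were at 2% hematocrit and 0.1% parasitemia (final) in Albumax-supplemented RPMI 1640.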
Sm TGR inh: S. mansoni TGR enzyme inhibition; Q962Y6; purified TGR, DTNB reduction, TNB absorbance 405 nm; Potency, µM (doses to about 114 µM), for the others: at the highest dose activity change, negative = inhibition, hits mostly inhibitors; 3% of 360,000 active; AID 485364; also: % is scaled to controls: 0 for no effect and ±100 for the full control effect; nearly all actives have a fitted effect of over 60% in size
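Kinetic colorimetric format: TGR-catalysed, NADPH-driven DTNB reduction monitored via TNB absorbance. Enzyme dispensed at 20 nM; compound exposure 15 min at room temperature before reaction start.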
* hit, by the source's call; ? = inconclusive; . = no result shown; [ ] = dose if it differs, or a comment. Most compounds without a hit are left out; they make up all but 12% or so of the library. Unless noted, calls follow the shape of the dose curve; as a rule, active = well fitted curve in the direction sought with a large enough effect; inconclusive = small, poorly fitted or top-dose-only effect, or another doubt; inactive = no such curve, though single readings can be large; an effect the other way counts as inactive or inconclusive. Potency is read from the fitted curve at half-maximal effect.

SMILES | SARS PLpro yeast | Pf growth 96h | Pf growth 48h | Sm TGR inh
CC(=O)c1cc(-c2ccccc2)n(CC(=O)NCc2ccccc2C)c1C | . | . | . | 1%
Cc1ccc(NC(=S)N/N=C/c2c(C)nn(-c3ccccc3)c2N2CCCC2)cc1 | 1% | ? | 12µM* | -4%
Cc1ccccc1Nc1cc(C)c2c(O)cccc2n1 | -12% | 14% | ? | -16%
Oc1ccc(Cl)c(Cl)c1 | -1% | ? | 7% | -18%
COc1ccc(-c2nc3ccccc3o2)cc1NC(=O)c1ccc(OCC(C)C)cc1 | . | . | . | -2%
COC(=O)C1=C(c2ccc(F)cc2OCc2ccccc2)C[C@@H]2CC[C@H]1N2C(=O)NCCO | 0% | ? | ? | -26%
COc1ccccc1CNC(=O)Nc1ccc2c(c1)N(C)C(=O)c1ccccc1S2 | . | . | . | -29%
CC(=O)N1CCN(CCN=CC2=C(O)CC(c3cccs3)CC2=O)CC1 (stereo unspecified) | -3% | 5% | 6% | 45µM*
CC(C)CCNC(=O)c1cc(C(=O)c2cc(F)ccc2O)cn(CCC(C)C)c1=O | 0% | ? | 1.5µM* | -2%
O=C(Nc1cc2c(cc1[N+](=O)[O-])OCCO2)c1cccnc1 | 0% | . | . | .
CN1CCCN(C(=O)CNC(=O)c2ccc(Cl)cc2Cl)CC1 | 2% | . | . | .
Cc1nc2nc(CNC(=O)c3cccc(F)c3)nn2c(C)c1CCC(=O)Nc1ccc(F)cc1 | . | . | . | 15%
O=C(NCc1ccc(Cl)cc1)c1nccnc1CO | -3% | -9% | 20% | 25%
COC(=O)c1cc(S(=O)(=O)N2CCC(c3cc(OC)ccc3OC)C2)c[nH]1 (stereo unspecified) | 13% | 13µM* | 0% | 0%
COc1cccc(Nc2nc(-c3sc(NC(=O)c4ccco4)nc3C)cs2)c1 | 3% | 13µM* | ? | 12%
CC(C)COc1cccc(C(=O)Nc2ccc(CN3CCOCC3)cc2)c1 | 0% | 8.3µM* | -28%[0.00184 µM] | 13%
COc1ccc(N2CC(C(=O)Nc3nnc(SCc4cccnc4)s3)CC2=O)cc1 (stereo unspecified) | -7% | 13µM* | ? | -19%
O=C(Nc1ccccc1F)c1ccc(Cn2nc(N3CCN(c4ccccc4)CC3)ccc2=O)o1 | . | . | . | 6%
COc1cccc(NC(=O)Cn2c(=O)n(CCC(=O)NC3CCN(Cc4ccccc4)CC3)c(=O)c3ccccc32)c1 | 0% | 15µM* | ? | 2%
O=C(NCc1ccncc1)Nc1ccc(Cl)cc1Cl | -4% | ? | ? | 24%
Cc1ccc(C(=O)N/C(=C/c2ccco2)C(=O)Nc2cccc(C(=O)O)c2)cc1 | 4% | ? | -8% | 45µM*
CCCCn1c(N)c(N(CCOC)C(=O)c2ccc(-c3ccc(Cl)cc3)o2)c(=O)[nH]c1=O | 1% | -10% | ? | 45µM*
Fc1ccc(/C=N/Nc2nc3ccccc3[nH]2)cc1F | -7% | 0.52µM* | 0.66µM* | -5%
CCn1c(COc2ccc(C)cc2)nnc1SCc1ccc(C#N)cc1 | -11% | ? | 12% | -12%
O=C(Nc1ccc(CN2CCOCC2)cc1)c1ccc(-c2ccc(Br)cc2)o1 | -2% | 9% | 1.9µM* | 1%
SMILES | SARS PLpro yeast | Pf growth 96h | Pf growth 48h | Sm TGR inh
Cc1cnccc1CN(C)Cc1cn(C)nc1-c1cccc(Cl)c1 | -1% | 20% | ? | ?
O=C(COc1ccc2c(-c3ccccc3)cc(=O)oc2c1)NC1CCS(=O)(=O)C1 (stereo unspecified) | 6% | 1% | -6% | 6%
CCCC[n+]1ccn(C2=C([O-])c3ccccc3C(=O)/C2=N\S(=O)(=O)c2ccc(Br)cc2)c1 | 13% | ? | 3.3µM* | -19%
Cc1ccc(C(=O)COc2ccccc2N2C(=O)c3ccccc3C2=O)cc1 | -26% | 3.3µM* | 38% | -5%
Cc1[nH]c(-c2ccc3c(c2)OCO3)nc1C(=O)O | -10% | -18% | . | 0%
COc1ccc(-c2nc(Cn3c(SCc4ccc(C)cc4)nc4cccnc43)c(C)o2)cc1OC | . | . | . | 5%
Cc1cc(C)n2nc(-c3cnn(C)c3C(F)(F)F)c(Cl)c2n1 | 4% | ? | -8% | 4%
Cc1cc(-c2nnc(CCC(=O)NCCc3ccccc3F)o2)no1 | 0% | -13% | 20% | 7%
Cc1nc2ncnn2c(N2CCC(C(=O)NC3CCCC3)CC2)c1Cc1ccccc1 | 3% | 45% | 15µM* | 3%
CN1C[C@@H]2C(c3ccc(C(F)(F)F)cc3)C3(c4cccnc4)CC2(C3)[C@H]1c1ccccc1 (stereo partly specified) | 1% | 2.9µM* | 2.3µM* | 8%
O=C(Nc1ccc(F)cc1F)NC1CCN(S(=O)(=O)c2ccc(F)cc2)CC1 | -1% | -5% | -5% | -1%
O=C(CSc1oc(-c2ccccc2)nc1S(=O)(=O)c1ccc(F)cc1)NCC1CCCO1 (stereo unspecified) | 3% | 3% | -18% | ?
O=C(O)c1ccc(NC2=C(n3nnc4ccccc43)C(=O)c3ccccc3C2=O)cc1 | 1% | ? | ? | 7.1µM*
CN1CCc2c(C#N)c(Cl)nc(Cl)c2C1 | 5% | 16% | -7% | 32µM*
Cc1ccc2c(n1)sc1c(=O)n(-c3cccc(C(F)(F)F)c3)nnc12 | . | . | . | -8%
CC(C)C[C@@H](CO)N(Cc1ccccc1)S(=O)(=O)N(Cc1ccccc1)[C@@H](CO)CC(C)C | 2% | 2.6µM* | 7.4µM* | 25%
CCCOc1cccc(C(=O)NC(=S)Nc2cccc(NC(=O)c3ccccc3Cl)c2)c1 | -5% | 2.9µM* | 2% | 3%
Cc1coc2c1c(C)cc1oc(=O)c(CC(=O)NCCCN3CCCC3=O)c(C)c12 | -5% | -23% | -1% | 4%
O=C(NCc1ccco1)C1OCCc2ccccc21 (stereo unspecified) | 5% | 29% | 9% | 22µM*
C=Cc1ccc(CSc2nc(-c3ccc(C)cc3)nc3c2Cc2c(CO)cnc(C)c2O3)cc1 | . | . | . | -9%
CCC(C)[C@H](NC(=O)N1CC(=O)Nc2ccccc21)C(=O)N[C@H](C(=O)O)c1ccccc1 (stereo partly specified) | 2% | 6% | 0% | -9%
CCC(=O)Nc1ccc(N2CCC(C)CC2)cc1 | -4% | 10µM* | -17% | -2%
COc1ccc(OCCOC(=O)c2cccc(-n3cnnn3)c2)cc1 | 4% | 15µM* | 53% | 5%
COc1ccc(Cl)cc1Nc1nc(-c2sc(NC(=O)C(C)(C)C)nc2C)cs1 | 0% | 1.7µM* | 10µM* | -5%
COc1ccccc1CCNC(=O)C(=O)NCC1OCCN1S(=O)(=O)c1cccs1 (stereo unspecified) | -5% | ? | -16% | 0%
S=C=Nc1ccc(N=C=S)cc1 | . | -3% | -2% | .
